Test results taken from the supplement of paper PMC8866396.
± gives the standard deviation of the averaged measurements.

Legend:
IL-6-GFP PC-9GR = experiment: cell viability (CCK-8 OD) relative to DMSO control (fraction of control); higher = more viable cells; details: compound concentration: 10 uM; treatment time: 48 h
Summary of the method: (§1)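 PC-9 and PC-9GR lung cancer cells expressing lentiviral IL-6-GFP were plated at 3000 cells/well in 96-well plates and treated for 48 h with each library compound at a final 10 μM. Viability was determined by CCK-8 absorbance as a ratio of each well's optical density to the vehicle control well.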

IL-6-GFP PC-9 = experiment: as above; details: compound concentration: 10 uM; treatment time: 48 h
Summary of the method: as §1

SMILES	cell viability (IL-6-GFP PC-9GR)	cell viability (IL-6-GFP PC-9)
Cc1c(-c2ccc(O)cc2)n(Cc2ccc(OCCN3CCCCCC3)cc2)c2ccc(O)cc12.Cl [Bazedoxifene HCl]	0.539 ± 0.098	0.51 ± 0.077
COc1cc2c(Oc3ccc4[nH]c(C)cc4c3F)ccnc2cc1OCC1(N)CC1.Cl.Cl [Anlotinib (AL3818) dihydrochloride]	0.463 ± 0.024	0.575 ± 0.056
CCC1(O)C(=O)OCc2c1cc1n(c2=O)Cc2cc3cc(O)ccc3nc2-1 (stereo not given) [Hydroxy Camptothecine]	0.38 ± 0.2	0.404 ± 0.042
CN(C)C(=O)COC(=O)Cc1ccc(OC(=O)c2ccc(NC(=N)N)cc2)cc1.CS(=O)(=O)O [Camostat Mesilate]	0.986 ± 0.098	1.13 ± 0.049
CC(OCC1(c2ccccc2)CCC2(CCC(=O)N2)CN1)c1cc(C(F)(F)F)cc(C(F)(F)F)c1 (stereo not given) [Rolapitant]	0.76 ± 0.035	0.853 ± 0.26
CC(Cn1ccc(-c2ccc(C#N)c(Cl)c2)n1)NC(=O)c1cc(C(C)O)[nH]n1 (stereo not given) [Darolutamide (ODM-201)]	0.858 ± 0.18	0.962 ± 0.21
O=C([O-])Cc1ccccc1Nc1c(Cl)cccc1Cl.[K+] [Diclofenac Potassium]	1.25 ± 0.21	1.13 ± 0.18
CNC(=O)c1cc(Oc2ccc(NC(=O)Nc3ccc(Cl)c(C(F)(F)F)c3)cc2)ccn1 [Sorafenib]	0.634 ± 0.37	0.565 ± 0.1
Cc1ccc(C(=O)c2ccc(CC(=O)O)n2C)cc1 [Tolmetin]	1.11 ± 0.13	1.29 ± 0.02
O=C(c1ccc(F)c(F)c1Nc1ccc(I)cc1F)N1CC(O)(C2CCCCN2)C1 (stereo not given) [Cobimetinib (GDC-0973, RG7420)]	0.7146 ± 0.0029	0.115 ± 0.15
Cc1ccc(Cl)c(Nc2ccccc2C(=O)[O][Na])c1Cl [Meclofenamate Sodium]	0.983 ± 0.054	1.02 ± 0.11
O=C(O)CCc1nc(-c2ccccc2)c(-c2ccccc2)o1 [Oxaprozin]	0.9414 ± 0.0067	0.543 ± 0.2
O=C(Oc1ccccc1C(=O)O)c1ccccc1O [Sasapyrine]	0.988 ± 0.067	1.25 ± 0.019
C#Cc1cccc(Nc2ncnc3cc(OCCOC)c(OCCOC)cc23)c1.Cl [Erlotinib HCl (OSI-744)]	0.817 ± 0.21	0.388 ± 0.33
CCC1(O)C(=O)OCc2c1cc1n(c2=O)Cc2cc3c(CN(C)C)c(O)ccc3nc2-1.Cl (stereo not given) [Topotecan HCl]	0.451 ± 0.033	0.355 ± 0.11
CCCCCCNC(=O)n1cc(F)c(=O)[nH]c1=O [Carmofur]	0.934 ± 0.022	0.906 ± 0.14
Cn1c(=O)cc(N2CCCC(N)C2)n(Cc2cc(F)ccc2C#N)c1=O (stereo not given) [Trelagliptin]	1.09 ± 0.15	1.33 ± 0.49
Cc1cnc(NC(=O)C2=C(O)c3ccccc3S(=O)(=O)N2C)s1 [Meloxicam]	1.2096 ± 0.0007	1.4 ± 0.41
Cc1cc(Nc2ncc(Cl)c(Nc3ccccc3S(=O)(=O)C(C)C)n2)c(OC(C)C)cc1C1CCNCC1 [Ceritinib (LDK378)]	0.091 ± 0.015	0.0667 ± 0.041
CN1CCC(=C2c3ccccc3CCn3c(C=O)cnc32)CC1 [Alcaftadine]	0.751 ± 0.18	1.07 ± 0.21
CC(C)(C#N)c1cc(Cn2cncn2)cc(C(C)(C)C#N)c1 [Anastrozole]	1.15 ± 0.045	1.01 ± 0.078
CCC(=O)OC1(C(=O)SCF)C(C)CC2C3CC(F)C4=CC(=O)C=CC4(C)C3(F)C(O)CC21C (stereo not given) [Fluticasone propionate]	1.06 ± 0.43	0.821 ± 0.024
O=C(O)c1ccccc1Nc1cccc(C(F)(F)F)c1 [Flufenamic acid]	1.15 ± 0.34	1.14 ± 0.15
Cl.Cl.Cl.Cl.Cl.Cl.Cl.Cl.c1cc(CN2CCCNCCNCCCNCC2)ccc1CN1CCCNCCNCCCNCC1 [Plerixafor 8HCl (AMD3100 8HCl)]	1.04 ± 0.12	1.13 ± 0.1
CC1(C(=O)O)CCC2(C)CCC3(C)C(=CC(=O)C4C5(C)CCC(OC6OC(C(=O)O)C(O)C(O)C6OC6OC(C(=O)O)C(O)C(O)C6O)C(C)(C)C5CCC43C)C2C1.N (stereo not given) [Ammonium Glycyrrhizinate]	1.42 ± 0.25	1.31 ± 0.014

SMILES	cell viability (IL-6-GFP PC-9GR)	cell viability (IL-6-GFP PC-9)
CC(=O)Oc1ccccc1C(=O)O [Aspirin]	1.05 ± 0.027	1.23 ± 0.12
CC(C)C(=O)Nc1ccc([N+](=O)[O-])c(C(F)(F)F)c1 [Flutamide]	1.18 ± 0.054	1.2 ± 0.53
CC1(C)SC2C(NC(=O)C(c3ccccc3)S(=O)(=O)[O-])C(=O)N2C1C(=O)[O-].[Na+].[Na+] (stereo not given) [Sulbenicillin Sodium]	0.802 ± 0.17	0.857 ± 0.019
CC(C)OC(=O)CCC/C=C\CC1C(O)CC(O)C1CCC(O)CCc1ccccc1 (stereo not given) [Latanoprost]	0.776 ± 0.15	1 ± 0.26
O=C(O)c1cc(-c2ccc(F)cc2F)ccc1O [Diflunisal]	0.789 ± 0.23	1.15 ± 0.15
N#CC1CC2CC2N1C(=O)C(N)C12CC3CC(CC(O)(C3)C1)C2.O (stereo not given) [Saxagliptin hydrate]	0.79 ± 0.18	1.14 ± 0.091
C[Se]CC[C@H](N)C(=O)O [L-SelenoMethionine]	1.19 ± 0.22	1.28 ± 0.098
CC(C(=O)O)c1ccc2c(c1)Cc1cccnc1O2 (stereo not given) [Pranoprofen]	1.12 ± 0.019	1.25 ± 0.055
NC(CC(=O)N1CCn2c(nnc2C(F)(F)F)C1)Cc1cc(F)c(F)cc1F.O.O=P(O)(O)O (stereo not given) [Sitagliptin phosphate monohydrate]	0.836 ± 0.12	0.812 ± 0.47
CCC(=O)NS(=O)(=O)c1ccc(-c2c(-c3ccccc3)noc2C)cc1 [Parecoxib]	1.06 ± 0.1	1.26 ± 0.014
Nc1ccc(O)c(C(=O)O)c1 [Mesalamine]	1.27 ± 0.035	1.06 ± 0.072
CNCC(O)C(O)C(O)C(O)CO.Cc1c(Nc2ncccc2C(=O)O)cccc1C(F)(F)F [Flunixin Meglumin]	1.15 ± 0.12	0.964 ± 0.087
CC12CCC3c4ccc(O)cc4CC(CCCCCCCCCS(=O)CCCC(F)(F)C(F)(F)F)C3C1CCC2O (stereo not given) [Fulvestrant]	1.14 ± 0.072	1.024 ± 0.0045
COc1cc2nccc(Oc3ccc(NC(=O)C4(C(=O)Nc5ccc(F)cc5)CC4)cc3)c2cc1OC.O=C(O)CC(O)C(=O)O [Cabozantinib malate (XL184)]	0.81 ± 0.13	0.958 ± 0.062
CCc1cccc2c3c([nH]c12)C(CC)(CC(=O)O)OCC3 (stereo not given) [Etodolac]	1.22 ± 0.018	0.989 ± 0.076
CC(C)(C)c1nc(-c2cccc(NS(=O)(=O)c3c(F)cccc3F)c2F)c(-c2ccnc(N)n2)s1	1.14 ± 0.12	0.77 ± 0.035
Cc1ccc(=O)n(-c2ccccc2)c1 [Pirfenidone]	1.24 ± 0.21	1.07 ± 0.31
CC(=O)OC(C)OC(=O)C(C)c1ccc(-c2ccccc2)c(F)c1 (stereo not given) [Flurbiprofen Axetil]	1.17 ± 0.29	1.16 ± 0.038
CCC1(O)CC2CN(CCc3c([nH]c4ccccc34)C(C(=O)OC)(c3cc4c(cc3OC)N(C=O)C3C(O)(C(=O)OC)C(OC(C)=O)C5(CC)C=CCN6CCC43C65)C2)C1 (stereo not given) [Vincristine]	0.556 ± 0.22	0.631 ± 0.041
CC(C(=O)[O-])c1cccc(Oc2ccccc2)c1.CC(C(=O)[O-])c1cccc(Oc2ccccc2)c1.[Ca+2] (stereo not given) [Fenoprofen Calcium]	1.26 ± 0.064	0.938 ± 0.013
O=C1Nc2ccccc2/C1=C1\Nc2ccccc2C1=O [Indirubin]	1.28 ± 0.29	0.916 ± 0.059
CNC(=O)c1cc(Oc2ccc(NC(=O)Nc3ccc(Cl)c(C(F)(F)F)c3)c(F)c2)ccn1 [Regorafenib (BAY 73-4506)]	0.833 ± 0.029	0.476 ± 0.11
Nc1nc(=O)c2c([nH]1)NCC(CNc1ccc(C(=O)NC(CCC(=O)[O-])C(=O)[O-])cc1)N2C=O.O.O.O.O.O.[Ca+2] (stereo not given) [Leucovorin Calcium Pentahydrate]	1.25 ± 0.17	1.16 ± 0.28
CS(=O)(=O)Nc1cc2occ(NC=O)c(=O)c2cc1Oc1ccccc1 [Iguratimod]	1.46 ± 0.37	1.02 ± 0.19
COc1ccc2cc1Oc1ccc(cc1)CC1c3cc(c(OC)cc3CCN1C)Oc1c(OC)c(OC)cc3c1C(C2)N(C)CC3 (stereo not given) [Tetrandrine]	1.15 ± 0.36	1.3 ± 0.043
